This test deals with CLZ3 (HCA2 human fibroblast dual HR-NHEJ reporter). Briefly: HR repair efficiency (tdTomato+ cells) relative to control (log10 fold); higher = more homologous recombination. The note with it: 5 µM; doxycycline 0.5 ug/mL.
For `C[C@@H]1O[C@@H](O[C@@H]2[C@@H](O)[C@H](OCCc3ccc(O)c(O)c3)O[C@H](COC(=O)/C=C/c3ccc(O)c(O)c3)[C@H]2O)[C@H](O)[C@H](O)[C@H]1O` [Isoacteoside], the “HR repair efficiency (log10)” value amounted to 0.017.

As for `O=C(O)C1=C[C@@H](O)[C@@H](O)[C@H](O)C1` [Shikimic Acid], the “HR repair efficiency (log10)” value was 0.17.

Consider `COc1ccc(-c2cc(=O)c3c(O)cc(O)c(-c4cc(-c5cc(=O)c6c(O)cc(OC)cc6o5)ccc4OC)c3o2)cc1` [Sciadopitysin], for which the “HR repair efficiency (log10)” value stood at 0.234.

Turning to `COc1ccc([C@@H]2CC(=O)c3c(O)cc(O[C@@H]4O[C@H](CO)[C@@H](O)[C@H](O)[C@H]4O[C@@H]4O[C@@H](C)[C@H](O)[C@@H](O)[C@H]4O)cc3O2)cc1O` [Neohesperidin], the “HR repair efficiency (log10)” value was -0.11.

Consider `Nc1ncnc2c1ncn2[C@@H]1O[C@H](CO)[C@@H](O)[C@H]1O` [Adenosine], for which the “HR repair efficiency (log10)” value is -0.0239.

Turning to `Cc1cc(O)cc(O[C@@H]2O[C@H](CO)[C@@H](O)[C@H](O)[C@H]2O)c1` [Orcinol Glucoside], the “HR repair efficiency (log10)” value is -0.0841.

On to `OC[C@H]1NC[C@H](O)[C@@H](O)[C@@H]1O` [1-Deoxynojirimycin], for which the “HR repair efficiency (log10)” value was determined as 0.0442.

Turning to `COc1ccc(C=O)c(O)c1` [4-Methoxysalicylaldehyde], the “HR repair efficiency (log10)” value was -0.0885.

With `O=C1c2cccc(O)c2C(=O)c2c(O)cccc21` [1,8-Dihydroxyanthraquinone], the “HR repair efficiency (log10)” value is -0.106.

As for `Cc1ccc(C(C)C)c(O)c1` [Thymol], the “HR repair efficiency (log10)” value was determined as 0.0691.

Turning to `C[C@@H]1O[C@@H](O[C@H]2[C@H](O[C@H]3CC[C@@]4(C)[C@@H](CC[C@]5(C)[C@@H]4CC=C4[C@@H]6CC(C)(C)CC[C@]6(C(=O)O)CC[C@]45C)[C@]3(C)CO)OC[C@H](O)[C@@H]2O)[C@H](O)[C@H](O)[C@H]1O` [α-Hederin], the “HR repair efficiency (log10)” value was -0.192.

Regarding `COc1ccc2c(c1OC)CN(C)CCc1cc3c(cc1C(=O)C2)OCO3` [Allocryptopine], the “HR repair efficiency (log10)” value was 0.04.

For `CC=C1[C@H](O[C@@H]2O[C@H](CO)[C@@H](O)[C@H](O)[C@H]2O)OC=C(C(=O)OC)[C@H]1CC(=O)OC[C@H]1O[C@@H](OCCc2ccc(O)cc2)[C@H](O)[C@@H](O)[C@@H]1O` (stereo in doubt) [Specnuezhenide], the “HR repair efficiency (log10)” value was determined as 0.0832.

Take `COc1cc(OC)c2ccc(=O)oc2c1` [5,7-Dimethoxycoumarin]: the “HR repair efficiency (log10)” value was found to be 0.0758.

With `C[C@H](CCC(=O)NCCS(=O)(=O)O)[C@H]1CC[C@H]2[C@@H]3C[C@H](O)[C@@H]4C[C@H](O)CC[C@]4(C)[C@H]3CC[C@]12C` [Taurohyodeoxycholic Acid], the “HR repair efficiency (log10)” value was found to be 0.133.

As for `CC1(C)CC[C@]2(C(=O)O)CCC3=C([C@@H](CCl)C[C@@H]4[C@@]5(C)C[C@H](O)[C@H](O)[C@@](C)(C(=O)O)[C@@H]5CC[C@@]34C)[C@@H]2C1` [Senegenin], the “HR repair efficiency (log10)” value was -0.031.

Consider `Cc1ccc(C(C)C)cc1O` [Carvacrol], for which the “HR repair efficiency (log10)” value is -0.173.

On to `O=C(O)C(O)Cc1ccc(O)c(O)c1` (stereo not given) [Sodium Danshensu], for which the “HR repair efficiency (log10)” value was found to be 0.0346.

Take `O=C1O[C@H]2[C@@H]3OC(=O)c4cc(O)c(O)c(O)c4-c4c(cc(O)c(O)c4O)C(=O)OC[C@H]2O[C@@H](OC(=O)c2cc(O)c(O)c(O)c2)[C@@H]3OC(=O)c2cc(O)c(O)c3c2[C@@H]2C1=CC(=O)[C@](O)(O3)C2(O)O` [Geraniin]: the “HR repair efficiency (log10)” value came out at 0.0593.

For the compound `COC(=O)C1=CO[C@@H](O[C@@H]2O[C@H](CO[C@@H]3O[C@H](CO)[C@@H](O)[C@H](O)[C@H]3O)[C@@H](O)[C@H](O)[C@H]2O)[C@@H]2C(CO)=CC[C@H]12` [Genipin 1-Gentiobioside], the “HR repair efficiency (log10)” value is 0.0278.

As to `CC1(C)CC[C@]2(C(=O)O)CC[C@]3(C)C(=CC[C@@H]4[C@@]5(C)CC[C@H](O)[C@@](C)(CO)[C@@H]5CC[C@]43C)[C@@H]2C1` [Hederagenin], the “HR repair efficiency (log10)” value is -0.0988.

Take `COc1ccc(-c2cc(=O)c3c(O)c(OC)c(O)cc3o2)cc1` [Pectolinarigenin]: the “HR repair efficiency (log10)” value is -0.0222.

For the compound `CC(C)=C1CC[C@@H](C)CC1=O` [Pulegone], the “HR repair efficiency (log10)” value was -0.0589.

Consider `COc1c2ccoc2cc2oc(=O)ccc12` [Bergapten], for which the “HR repair efficiency (log10)” value was 0.125.

Turning to `C[C@H](CCC(=O)O)[C@H]1CC[C@H]2[C@@H]3[C@H](O)C[C@@H]4C[C@H](O)CC[C@]4(C)[C@H]3CC[C@]12C` [Chenodeoxycholic Acid], the “HR repair efficiency (log10)” value worked out at 0.00712.

`CCOC(=O)/C=C/c1ccc(O)c(O)c1` [Ethyl Caffeate]: the “HR repair efficiency (log10)” value was 0.0777.

Consider `COc1cc(/C=C/C(=O)O)ccc1O` [Ferulaic Acid], for which the “HR repair efficiency (log10)” value was -0.0235.

`OC[C@H]1O[C@@H](Oc2cc(O)cc(/C=C/c3ccc(O[C@@H]4O[C@H](CO)[C@@H](O)[C@H](O)[C@H]4O)cc3O)c2)[C@H](O)[C@@H](O)[C@@H]1O` [Mulberroside A]: the “HR repair efficiency (log10)” value was 0.234.

For `C=C1C[C@@]23CC[C@H]4[C@@](C)(CCC[C@@]4(C)C(=O)O[C@@H]4O[C@H](CO)[C@@H](O)[C@H](O)[C@H]4O)[C@@H]2CC[C@]1(O[C@@H]1O[C@H](CO)[C@@H](O)[C@H](O)[C@H]1O)C3` [Rubusoside], the “HR repair efficiency (log10)” value worked out at 0.0779.

As for `C/C=C/c1cc(OC)c2c(c1)[C@H](C)[C@@H](c1ccc3c(c1)OCO3)O2` [Licarin B], the “HR repair efficiency (log10)” value amounted to 0.192.

`Cn1c(=O)c2nc[nH]c2n(C)c1=O` [Theophylline]: the “HR repair efficiency (log10)” value came out at 0.0978.

Regarding `CC(C)[C@@H](C)/C=C/[C@@H](C)[C@H]1CC[C@H]2C3=CC=C4C[C@@H](O)CC[C@]4(C)[C@H]3CC[C@]12C` [Ergosterol], the “HR repair efficiency (log10)” value turned out to be 0.141.

As for `O=C(O)C(O)c1ccccc1` (stereo not given) [Mandelic Acid], the “HR repair efficiency (log10)” value was determined as 0.105.

With `CC1(C)OC(=O)C=C[C@]2(C)[C@H]3CC[C@@]4(C)[C@H](c5ccoc5)OC(=O)[C@H]5O[C@]54[C@]3(C)C(=O)C[C@@H]12` [Obacunone], the “HR repair efficiency (log10)” value was found to be 0.0481.

Regarding `O=C(O)CC(O)C(=O)O` (stereo not given) [Malic Acid], the “HR repair efficiency (log10)” value was -0.141.

Consider `OC[C@H]1O[C@@H](Oc2c(O)cc(O)cc2/C=C/c2ccc(O)cc2)[C@H](O)[C@@H](O)[C@@H]1O` [2,3,5,4'-Tetrahydroxy Stilbene 2-Ο-Β-D-Glucoside], for which the “HR repair efficiency (log10)” value is -0.0324.

Take `CC(C)=CCC[C@](C)(O[C@@H]1O[C@H](CO[C@@H]2O[C@@H](CO)[C@H](O)[C@H]2O)[C@@H](O)[C@H](O)[C@H]1O)[C@H]1CC[C@]2(C)[C@@H]1[C@H](O)C[C@@H]1[C@@]3(C)CC[C@H](O[C@@H]4O[C@H](CO)[C@@H](O)[C@H](O)[C@H]4O[C@@H]4O[C@H](CO)[C@@H](O)[C@H](O)[C@H]4O)C(C)(C)[C@@H]3CC[C@]12C` [Ginsenoside Rc]: the “HR repair efficiency (log10)” value worked out at 0.0964.

Regarding `COc1c2c(cc3c1-c1c(cc4c(c1OC)OCO4)C[C@H](C)[C@H](C)C3)OCO2` [Schisandrin C], the “HR repair efficiency (log10)” value amounted to 0.0438.

`O=c1c(-c2ccc(O)c(O)c2)coc2c([C@@H]3O[C@H](CO)[C@@H](O)[C@H](O)[C@H]3O)c(O)ccc12` [3-Hydroxy Puerarin]: the “HR repair efficiency (log10)” value was -0.112.

On to `COc1c(O)cc2oc(-c3ccccc3)cc(=O)c2c1O` [Oroxylin A], for which the “HR repair efficiency (log10)” value stood at 0.0534.

Values taken from the supplement of paper PMC7380943.
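Further: compound given one day before doxycycline, which switches on I-SceI endonuclease expression to create double-strand breaks within the integrated reporter.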
